# Laboratory results: the supplement of paper PMC8728848
# The entries come from a sample that favours the strongest signals as a whole.
# B1: Epa20 (Candida glabrata) (protein)
# chain: MGSSHHHHHHSSGLVPRGSHMASSNIPNNYPLGCSNKYSGHLPGLKMELYSYNYVNPRHPDPQNPGKLDQLYDPNLLGTYECFDSSYKDINYPRVGYKSKTLIGRSDGVSGILNFNFVPPWGCMPQKGQLPPAYNFKSNITLSNFTMILFGYFKPKISGNHIFSLHGDDLIYLNFGAGNAFDCCRQESSADNFGNYQAFSLWGINWEKKTLTVYLDMNTYYPIRIFYNNRDYQAIFNFSFKTEFDSSPVIDFQDYFFFLRDIDGGCPGEV
# What was measured:
# Test in all cases: glycan array binding signal (z-score within array); higher = stronger binding
# Conditions in all cases: glycan notation: IUPAC condensed, linker removed
# [1] = target: Neu5Ac(a2-3)Gal(b1-4)GlcNAc(b1-2)Man(a1-3)[Neu5Ac(a2-6)Gal(b1-4)GlcNAc(b1-2)Man(a1-6)]Man(b1-4)GlcNAc(b1-4)GlcNAc
# Method in brief: (§1)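 Negative Z-scores can be read as non-binding. The Z-score is calculated within each array and then averaged across arrays of one protein sequence at different concentrations or buffers and across linkers. Arrays, 3228 in all, were curated from the Consortium for Functional Glycomics database and kept only where the protein sequence was available.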
# [2] = target: Neu5Ac(a2-3)Gal(b1-4)GlcNAc(b1-3)Gal(b1-3)GlcNAc
# Method in brief: as §1
# [3] = target: Neu5Ac(a2-3)Gal(b1-4)GlcNAc(b1-3)Gal(b1-4)GlcNAc(b1-3)Gal(b1-4)GlcNAc(b1-2)Man(a1-3)[Neu5Ac(a2-3)Gal(b1-4)GlcNAc(b1-3)Gal(b1-4)GlcNAc(b1-3)Gal(b1-4)GlcNAc(b1-2)Man(a1-6)]GalNAc
# Method in brief: as §1
# [4] = target: Neu5Ac(a2-3)Gal(b1-4)GlcNAc(b1-3)Gal(b1-4)GlcNAc(b1-3)[Neu5Ac(a2-3)Gal(b1-4)GlcNAc(b1-3)Gal(b1-4)GlcNAc(b1-6)]GalNAc
# Method in brief: as §1
# [5] = target: Neu5Ac(a2-3)Gal(b1-4)GlcNAc(b1-3)[Neu5Ac(a2-3)Gal(b1-4)GlcNAc(b1-6)]GalNAc
# Method in brief: as §1
# [6] = target: Neu5Ac(a2-3)Gal(b1-4)[Fuc(a1-3)]GlcNAc(b1-3)GalNAc
# Method in brief: as §1
# [7] = target: Neu5Ac(a2-6)Gal(b1-4)GlcNAc(b1-2)Man(a1-3)[GlcNAc(b1-4)][Neu5Ac(a2-6)Gal(b1-4)GlcNAc(b1-2)Man(a1-6)]Man(b1-4)GlcNAc(b1-4)GlcNAc
# Method in brief: as §1
# [8] = target: Neu5Ac(a2-6)Gal(b1-4)GlcNAc(b1-2)Man(a1-3)[Man(a1-6)]Man(b1-4)GlcNAc(b1-4)GlcNAc
# Method in brief: as §1
# [9] = target: Neu5Ac(a2-6)Gal(b1-4)GlcNAc(b1-2)Man(a1-6)Man(b1-4)GlcNAc(b1-4)GlcNAc
# Method in brief: as §1
# [10] = target: Neu5Ac(a2-6)Gal(b1-4)GlcNAc(b1-3)Gal(b1-4)GlcNAc(b1-3)Gal(b1-4)GlcNAc(b1-2)Man(a1-3)[Neu5Ac(a2-6)Gal(b1-4)GlcNAc(b1-3)Gal(b1-4)GlcNAc(b1-3)Gal(b1-4)GlcNAc(b1-2)Man(a1-6)]GalNAc
# Method in brief: as §1
binder,measurement,setting,value
B1,glycan array binding signal (z-score),[1],-0.493
same,glycan array binding signal (z-score),[2],-0.463
same,glycan array binding signal (z-score),[3],2.75
same,glycan array binding signal (z-score),[4],4.06
same,glycan array binding signal (z-score),[5],2.82
same,glycan array binding signal (z-score),[6],2.98
same,glycan array binding signal (z-score),[7],-0.397
same,glycan array binding signal (z-score),[8],0.402
same,glycan array binding signal (z-score),[9],-0.108
same,glycan array binding signal (z-score),[10],3.97
